Measured values from PubChem BioAssay (NCATS).
Inconclusive results are not listed. Where a call stands in place of a potency, no number is given. The source made the active and inactive calls. The call rests on the fitted dose curve; in most records, active means well fitted inhibition curve with a large enough effect; inconclusive means small, poorly fitted or top-dose-only effect; inactive means flat fitted curve, though single readings scatter.

What was measured:
Experiment in all cases: qHTS profiling for inhibitors of Plasmodium falciparum proliferation (AID 504749); further: nearly all actives have a fitted effect of over 60% in size
Conditions in all cases: P. falciparum in erythrocytes, SYBR Green DNA, 72 h; series mostly up to 28.7 µM
[1] = test system: CP256
How it was run: (§1)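 Quantitative HTS: compounds pinned into medium, infected erythrocytes added (0.3% parasitemia, 2.5% hematocrit), 72 h culture at 37 C under 5% CO2. Saponin/Triton lysis with SYBR Green I, overnight RT, then fluorescence read.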

[2] = test system: CP260
How it was run: as §1

[3] = test system: CP262
How it was run: as §1

[4] = test system: CP265
How it was run: as §1

[5] = test system: CP266
How it was run: as §1

[6] = test system: CP268
How it was run: as §1

[7] = test system: CP269
How it was run: as §1

[8] = test system: CP286
How it was run: as §1

[9] = test system: CP291
How it was run: as §1

[10] = test system: CP297
How it was run: as §1

[11] = test system: CP305
How it was run: as §1

[12] = test system: CP315
How it was run: as §1

[13] = test system: CP325
How it was run: as §1

[14] = test system: CP329
How it was run: as §1

[15] = test system: CP335
How it was run: as §1

[16] = test system: DFO2036
How it was run: as §1

[17] = test system: DIV14
How it was run: as §1

[18] = test system: DIV17
How it was run: as §1

[19] = test system: DIV30
How it was run: as §1

[20] = test system: ECU
How it was run: as §1

[21] = test system: FAB9
How it was run: as §1

[22] = test system: GB4
How it was run: as §1

[23] = test system: HB3
How it was run: as §1

[24] = test system: ICS
How it was run: as §1

[25] = test system: JCK
How it was run: as §1

[26] = test system: N140
How it was run: as §1

[27] = test system: P93_24
How it was run: as §1

[28] = test system: P94_40
How it was run: as §1

[29] = test system: PAD
How it was run: as §1

[30] = test system: PC15
How it was run: as §1

[31] = test system: PC49
How it was run: as §1

[32] = test system: SC27B
How it was run: as §1

[33] = test system: TAB109
How it was run: as §1

[34] = test system: TAB113
How it was run: as §1

[35] = test system: TAB165
How it was run: as §1

[36] = test system: W2
How it was run: as §1
Potency means the concentration at half of the fitted maximal effect.

CCC(C)n1ncn(-c2ccc(N3CCN(c4ccc(OCC5COC(Cn6cncn6)(c6ccc(Cl)cc6Cl)O5)cc4)CC3)cc2)c1=O (stereo unspecified)
Potency [1]: inactive
Potency [2]: 6.31 µM (active)
Potency [3]: inactive
Potency [4]: inactive
Potency [5]: inactive
Potency [6]: inactive
Potency [7]: inactive
Potency [8]: 4.47 µM (active)
Potency [9]: inactive
Potency [10]: inactive
Potency [11]: inactive
Potency [12]: inactive
Potency [13]: inactive
Potency [14]: inactive
Potency [15]: 4.26 µM (active)
Potency [16]: inactive
Potency [17]: inactive
Potency [18]: inactive
Potency [19]: inactive
Potency [20]: inactive
Potency [21]: inactive
Potency [22]: inactive
Potency [23]: inactive
Potency [24]: 2.51 µM (active)
Potency [25]: inactive
Potency [26]: inactive
Potency [27]: inactive
Potency [28]: inactive
Potency [29]: inactive
Potency [30]: inactive
Potency [31]: inactive
Potency [32]: inactive
Potency [33]: inactive
Potency [34]: inactive
Potency [35]: inactive
Potency [36]: 2.13 µM (active)
